Compound activity as filed in PubChem.
An excerpt weighted towards active compounds, which were near 4.7% of everything screened.
TRHR agonist – TRH receptor (human) agonism; P34981; TRHR cells, calcium flux fluo-8, FDSS agonist mode; activation, % at 2 µM; 0.18% of 360,000 active; further: 0% is about no effect
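In this calcium-flux screen, cells bearing human TRHR are dye-loaded with fluo-8, baselined for 10 cycles, then exposed to library compounds; positive kinetic calcium responses during the agonist phase mark hits, with TRH as control.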
TRHR PAM – allosterically enhances the human TRH receptor; P34981; TRHR cells, fluo-8 calcium fluorescence, EC20 TRH enhancement; enhancement, % at 2 µM; 0.66% of 360,000 active; in the data active means enhancement above about 30%; further: 0% is about no effect
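TRHR-expressing cells loaded with fluo-8 calcium dye were read kinetically (ex 480/em 530) during compound addition, then stimulated with an EC20 of TRH (10 nM final). Enhancement of the Gq-mediated intracellular calcium response was scored.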
D1 ag – agonists of human D1 dopamine receptor; HEK293 T-REx D1 cells, calcium flux, agonist mode; activation, % at 2 µM; P21728; 1% of 360,000 active; further: 0% is about no effect
Target sequence (P21728 whole entry, looked up): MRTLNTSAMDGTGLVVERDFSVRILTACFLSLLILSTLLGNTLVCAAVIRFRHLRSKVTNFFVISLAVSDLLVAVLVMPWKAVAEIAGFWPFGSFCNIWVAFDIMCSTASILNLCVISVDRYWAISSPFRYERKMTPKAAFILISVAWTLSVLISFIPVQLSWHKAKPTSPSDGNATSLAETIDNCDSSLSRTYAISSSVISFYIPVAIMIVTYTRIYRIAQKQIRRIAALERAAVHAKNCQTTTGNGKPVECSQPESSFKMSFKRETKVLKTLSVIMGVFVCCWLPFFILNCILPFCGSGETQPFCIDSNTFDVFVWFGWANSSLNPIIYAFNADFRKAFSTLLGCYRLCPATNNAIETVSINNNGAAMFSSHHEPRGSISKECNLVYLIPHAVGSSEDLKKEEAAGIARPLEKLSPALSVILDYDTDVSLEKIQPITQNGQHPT
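Agonism was scored from calcium flux recorded over 180 s (1 read/s) after pintool compound addition, following a 10-cycle baseline. Cells were inducible force-coupled HEK293 TREx D1, plated overnight at 30 C and loaded with no-wash calcium dye.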
D1 PAM – potentiators of human D1 dopamine receptor; P21728; HEK293 TREx D1 cells, calcium flux, dopamine EC20 potentiation; potentiation, % at 10 µM; 0.036% of 360,000 active; in the data active means potentiation above about 30%; further: 0% is about no effect
D1 antag – human D1 dopamine receptor antagonism; activity change, negative = inhibition, % at 10 µM; HEK293 TREx D1 cells, calcium flux, dopamine EC80; hits give low values; 3.2% of 360,000 active; in the data active means activity change below about -30%; further: on the % scale 0 is the no-effect control and ±100 the full control effect
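Cells carrying a force-coupled, tetracycline-inducible human D1 receptor report calcium flux. Each well gets a 10 s baseline, compound with 180 s monitoring, then an EC80 dopamine stimulus with a second 180 s kinetic read.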
Starred values were filed as active, the others as inactive; . = no result shown; ! = repeats disagree. Unless noted, no stated cut-off is given here; in the data, active means activation above about 30%; inactive means the rest.

SMILES	TRHR agonist	TRHR PAM	D1 ag	D1 PAM	D1 antag
COc1ccc(NC(=O)Nc2ccc(F)cc2)cn1	1	2	16	-2	-18
O=C(NNC(=O)c1cccc(Br)c1)Nc1ccc(Cl)cc1	0	-6	1	-6	-37*
COc1ccc(C)cc1-n1c(SCC(=O)NCc2ccco2)nc2c([nH]c3ccccc32)c1=O	0	8	0	-3	8
COc1cc(Cl)c(C)cc1NC(=O)Cn1ncc2c(=O)oc3ccccc3c21	1	6	1	1	-1
O=C(Nc1c2c(nn1-c1ccccc1)CS(=O)(=O)C2)c1ccccc1C(F)(F)F	0	1	0	6	1
CCN(CC(=O)NCc1ccc(F)cc1)Cc1nc2ccccc2c(=O)[nH]1	0	2	0	-1	0
COc1ccc(S(=O)(=O)N/N=c2\oc3c(OC)cccc3cc2S(=O)(=O)c2ccc(C)cc2)cc1OC	-1	1	0	-10	7
Cc1ccc(/C=N/N2CCN(c3ccc(Cl)cc3)CC2)o1	0	8	1	-1	-48*
Cc1nc2cccnc2n1C1CCN(S(C)(=O)=O)CC1	1	15	4	4	9
CCC(C)(C)C1CCC2(CC1)NC(=O)N(CC(=O)N(C)CC(=O)Nc1ccccc1C(F)(F)F)C2=O (centres undefined)	1	3	13	0	9
Cc1cc2ncn(S(=O)(=O)N3CCCCC3)c2cc1C	0	-5	-1	-3	-33*
Cc1ccc2[nH]c(=O)c(CN(CCCN(C)C)C(=S)NCCc3ccccc3)cc2c1	2	8	2	-7	5
CNc1ncc(Cc2ccccc2)s1	1	0	3	-5	-53*
COc1cccc(OCc2cc(C(=O)N(Cc3ccccc3)CC3CC3)no2)c1	3	-3	48*	-6	0
Clc1ccc(CSc2nnc(-c3c[nH]c4ccccc34)o2)cc1	0	5	3	-7	-6
Cc1csc(SCCn2c(N3CCN(c4ccccc4)CC3)nc3c2c(=O)[nH]c(=O)n3C)n1	-1	5	-1	0	-64*
COc1ccc2c(Sc3ccccc3)c(C(=O)NCc3ccc(OC(C)C)cc3)[nH]c2c1	0	-2	1	-2	-4
Cc1nn(S(=O)(=O)c2ccc(C(C)(C)C)cc2)c(C)c1S(=O)(=O)N1CCCCCC1	0	3	3	1	-5
COc1ccc(N2CCN(C(=O)CCS(=O)(=O)c3cc4c(cc3Cl)NC(=O)CO4)CC2)cc1	0	11	-2	-1	-64*
Cc1ccc(S(=O)(=O)/N=C2/NC(=O)/C(=C/c3cc([N+](=O)[O-])ccc3O)S2)cc1	0	20	218*	0	34
O=C1Nc2ccccc2C12Nc1ccccc1-c1nc3ccccc3n12 (centres undefined)	0	5	37*	-7	-25
CC(=O)Nc1ccccc1NS(=O)(=O)c1ccccc1NO	0	6	4	2	14
O=C(/C=C/c1cccc([N+](=O)[O-])c1)NCCN1C(=O)S/C(=C\c2ccc(F)cc2)C1=O	0	-3	4	-4	-40*
COc1ccccc1Cn1c(-c2ccccc2OC)nc2ccccc21	0	37*	-1	1	7
O=C(c1c(F)c(F)c(F)c(F)c1F)N1CCN(c2cccc(C(F)(F)F)c2)CC1	0	31*	5	4	4
SMILES	TRHR agonist	TRHR PAM	D1 ag	D1 PAM	D1 antag
CC(C(=O)Nc1cccnc1)c1ccc([N+](=O)[O-])cc1 (centres undefined)	3	0	25	5	6
CC(C)OC(=O)C(NC(=O)c1ccccc1)=C1CCCCC1	-1	-5	4	-2	-38*
O=C(Cc1ccccc1)N(Cc1cccnc1)c1nc2ccc(F)cc2s1	1	-6	7	-2	.
COc1cc(OC)c2c(C)cc(=O)oc2c1C(CCN1CCOCC1)c1ccc2c(c1)OCO2 (centres undefined)	0	-1	11	-9	-68*
Cc1ccc(SCc2nc(-c3ccc(C(=O)NCC(C)c4ccccc4)cc3)oc2C)cc1 (centres undefined)	4	10	30*	4	-5
COc1ccccc1-c1noc(-c2ccccc2C(=O)NCC2CCCO2)n1 (centres undefined)	0	9	0	-5	1
CCCN(C(=O)Cn1ncc2c1-c1ccccc1OC2)c1cccc(C)c1	-1	5	1	5	29
COc1ccc(N2CCN(C(=O)c3nn(C)c4c3CSc3ccccc3-4)CC2)cc1	0	1	-1	1	3
O=C(Cn1cc(C(F)(F)F)ccc1=O)N1CCc2ccccc2C1	0	7	4	5	-1
CCOc1ccc(-c2nnc(SCC(=O)Nc3cccc(Cl)c3C)o2)cc1	1	0	22	0	-35*
O=C(/C=C/c1c(F)cccc1Cl)NCCCN1CCOCC1	0	2	2	0	-22
CCSc1nnc(NC(=O)Cc2ccc(OC)cc2)s1	-2	6	0	-9	-47*
CC(=O)NCCNC(=O)c1ccc2c(=O)n(CCc3ccccc3)c(=O)[nH]c2c1	0	6	0	-2	-67*
Cc1ccc(NC(=O)CN2CCOCC2)cc1C	0	3	8	-2	-40*
Cc1cc(C)cc(OC(=O)CCN2C(=O)C3C4C=CC(C5CC45)C3C2=O)c1 (centres undefined)	-2	0	0	0	4
O=C(c1ccccc1)N1N=C(C(F)(F)F)CC1(O)c1ccc(F)cc1 (centres undefined)	0	4	0	-1	-1
CC1=C(C(=O)Nc2ccc(C)cc2C)C(CC(C)C)n2nc(SCc3ccccc3C)nc2N1 (centres undefined)	1	-2	-1	-2	-36*
CC(NCc1ccc(-c2ccccc2)cc1)C(O)c1ccccc1 (centres undefined)	1	8	200*	-4	56
O=C(CSC1=NC(=O)C(c2ccccc2)C(=O)N1)Nc1ccccc1Cl (centres undefined)	0	0	-1	0	-10
COc1ccc(CNc2nc3ccccc3n2C)c(OC)c1	-1	-5	12	-4	-40*
CNC(=S)N(CCc1c(C)[nH]c2ccccc12)Cc1ccco1	0	15	4	-10	-38*
Nc1nc2ccccc2n1CCOc1ccccc1Cl	1	1	20	-6	-36*
O=C(NCc1ccco1)C1CCN(C(=O)c2cc3sccc3n2Cc2ccc(F)cc2)CC1	0	5	12	-4	-32*
